Source: the supplement of paper PMC8728848
Many of the other results were omitted from the sample, so the strongest signals are more common in it than they were.

Experiments:
Assay in all cases: glycan array binding signal (z-score within array); higher = stronger binding
Conditions in all cases: glycan notation: IUPAC condensed, linker removed
[1] = biological target: Fuc(a1-2)Gal(b1-4)GlcNAc(b1-3)Gal(b1-4)GlcNAc(b1-3)Gal(b1-4)GlcNAc
Summary of the method: (§1)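 Negative Z-scores can be read as non-binding. The Z-score is calculated within each array and then averaged across arrays of one protein sequence at different concentrations or buffers and across linkers. Arrays, 3228 in all, were curated from the Consortium for Functional Glycomics database and kept only where the protein sequence was available.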

[2] = biological target: Fuc(a1-2)Gal(b1-4)[Fuc(a1-3)]GalNAc(b1-3)Gal(b1-4)[Fuc(a1-3)]GlcNAc
Summary of the method: as §1

[3] = biological target: Fuc(a1-2)Gal(b1-4)[Fuc(a1-3)]GalNAc(b1-3)Gal(b1-4)[Fuc(a1-3)]GlcNAc(b1-3)Gal(b1-4)[Fuc(a1-3)]GalNAc
Summary of the method: as §1

[4] = biological target: Fuc(a1-2)Gal(b1-4)[Fuc(a1-3)]GlcNAc
Summary of the method: as §1

Fuc(a1-2)[Gal(a1-3)]Gal = biological target: Fuc(a1-2)[Gal(a1-3)]Gal
Summary of the method: as §1

[5] = biological target: Fuc(a1-2)[Gal(a1-3)]Gal(b1-4)[Fuc(a1-3)]GlcNAc
Summary of the method: as §1

[6] = biological target: Fuc(a1-2)[GalNAc(a1-3)]Gal
Summary of the method: as §1

Fuc(a1-3)GlcNAc = biological target: Fuc(a1-3)GlcNAc
Summary of the method: as §1

[7] = biological target: Fuc(a1-3)[Gal(b1-4)]GlcNAc
Summary of the method: as §1

Gal(a1-2)Gal = biological target: Gal(a1-2)Gal
Summary of the method: as §1

[8] = biological target: Gal(b1-3)[Neu5Ac(a2-6)]GalNAc
Summary of the method: as §1

[9] = biological target: Gal(b1-3)[Neu5Ac(b2-6)]GlcNAc
Summary of the method: as §1

[10] = biological target: Gal(b1-4)GlcNAc(b1-2)Man(a1-3)[Gal(b1-4)GlcNAc(b1-2)Man(a1-6)]Man(b1-4)GlcNAc(b1-4)GlcNAc
Summary of the method: as §1

[11] = biological target: Gal(b1-4)GlcNAc(b1-3)Gal(b1-4)GlcNAc(b1-3)Gal(b1-4)GlcNAc
Summary of the method: as §1

[12] = biological target: Gal(b1-4)GlcNAc(b1-3)[Gal(b1-4)GlcNAc(b1-6)]GalNAc
Summary of the method: as §1

[13] = biological target: Gal(b1-4)GlcNAc(b1-6)[Gal(b1-3)]GalNAc
Summary of the method: as §1

Gal6S(b1-4)Glc6S = biological target: Gal6S(b1-4)Glc6S
Summary of the method: as §1

GalNAc(b1-4)GlcNAc = biological target: GalNAc(b1-4)GlcNAc
Summary of the method: as §1

GlcNAc(b1-3)GalNAc = biological target: GlcNAc(b1-3)GalNAc
Summary of the method: as §1

Kdn(a2-3)Gal(b1-4)GlcNAc = biological target: Kdn(a2-3)Gal(b1-4)GlcNAc
Summary of the method: as §1

[14] = biological target: Neu5Ac(a2-3)Gal(b1-4)[Fuc(a1-3)]GlcNAc
Summary of the method: as §1

[15] = biological target: Neu5Gc(a2-3)Gal(b1-3)GlcNAc
Summary of the method: as §1

Fuc(a1-2)GlcNAc = biological target: Fuc(a1-2)GlcNAc
Summary of the method: as §1

Fuc(b1-3)GlcNAc = biological target: Fuc(b1-3)GlcNAc
Summary of the method: as §1

Gal(a1-3)GalNAc = biological target: Gal(a1-3)GalNAc
Summary of the method: as §1

Gal(a1-4)Gal(b1-4)Glc = biological target: Gal(a1-4)Gal(b1-4)Glc
Summary of the method: as §1

[16] = biological target: Gal(b1-3)[GlcNAc(b1-6)]GalNAc
Summary of the method: as §1

GalNAc(b1-3)GalNAc = biological target: GalNAc(b1-3)GalNAc
Summary of the method: as §1

GlcNAc(b1-3)Gal(b1-4)Glc = biological target: GlcNAc(b1-3)Gal(b1-4)Glc
Summary of the method: as §1

[17] = biological target: GlcNAc(b1-3)[GlcNAc(b1-6)]GlcNAc(b1-4)GlcNAc
Summary of the method: as §1

[18] = biological target: GlcNAc(b1-4)GlcNAc(b1-4)GlcNAc
Summary of the method: as §1

Man(a1-2)Man(a1-3)Man = biological target: Man(a1-2)Man(a1-3)Man
Summary of the method: as §1

[19] = biological target: Neu5Ac(a2-3)Gal(b1-3)[Fuc(a1-4)]GlcNAc(b1-3)Gal(b1-4)[Fuc(a1-3)]GlcNAc
Summary of the method: as §1

[20] = biological target: Neu5Ac(a2-3)[Neu5Ac(a2-6)]GalNAc
Summary of the method: as §1

Row | Binder | glycan array binding signal (z-score) [1] | glycan array binding signal (z-score) [2] | glycan array binding signal (z-score) [3] | glycan array binding signal (z-score) [4] | glycan array binding signal (z-score) (Fuc(a1-2)[Gal(a1-3)]Gal) | glycan array binding signal (z-score) [5] | glycan array binding signal (z-score) [6] | glycan array binding signal (z-score) (Fuc(a1-3)GlcNAc) | glycan array binding signal (z-score) [7] | glycan array binding signal (z-score) (Gal(a1-2)Gal) | glycan array binding signal (z-score) [8] | glycan array binding signal (z-score) [9] | glycan array binding signal (z-score) [10] | glycan array binding signal (z-score) [11] | glycan array binding signal (z-score) [12] | glycan array binding signal (z-score) [13] | glycan array binding signal (z-score) (Gal6S(b1-4)Glc6S) | glycan array binding signal (z-score) (GalNAc(b1-4)GlcNAc) | glycan array binding signal (z-score) (GlcNAc(b1-3)GalNAc) | glycan array binding signal (z-score) (Kdn(a2-3)Gal(b1-4)GlcNAc) | glycan array binding signal (z-score) [14] | glycan array binding signal (z-score) [15] | glycan array binding signal (z-score) (Fuc(a1-2)GlcNAc) | glycan array binding signal (z-score) (Fuc(b1-3)GlcNAc) | glycan array binding signal (z-score) (Gal(a1-3)GalNAc) | glycan array binding signal (z-score) (Gal(a1-4)Gal(b1-4)Glc) | glycan array binding signal (z-score) [16] | glycan array binding signal (z-score) (GalNAc(b1-3)GalNAc) | glycan array binding signal (z-score) (GlcNAc(b1-3)Gal(b1-4)Glc) | glycan array binding signal (z-score) [17] | glycan array binding signal (z-score) [18] | glycan array binding signal (z-score) (Man(a1-2)Man(a1-3)Man) | glycan array binding signal (z-score) [19] | glycan array binding signal (z-score) [20]
1 | NakA (Mycobacterium tuberculosum) (protein) SVVKPTKVTVFSPDGGADNPGEADLAIDGNPATSWKTDIYTDPVPFPSFKNGVGLMLQLPQATVVGTVAIDVASTGTKVEIRSASTPTPATLEDTAVLTSATALRPGHNTISVEAAAPTSNLLVWISTLGTTDGKSQADISEITIYAASD | 2.46 | 1.53 | 2.85 | 2.46 | 0.037 | 2.29 | 0.057 | 3.17 | -0.303 | -0.019 | -0.457 | -0.353 | -0.5 | -0.502 | -0.414 | -0.553 | -0.213 | -0.305 | -0.001 | -0.507 | -0.418 | -0.404 | – | – | – | – | – | – | – | – | – | – | – | –
2 | F17eG (Escherichia coli), Q9RH92 (protein) MTNFYKVFLAVFILVCCNISHAAVSFIGSTENDVGPSQSSYSRTHAMDNLPFVYNTGYNIGYQNANVWRISGGFCVGLDGKVDLPVVGSLDGQSIYGLTEEVGLLIWMGDTNYSRGTAMSGNSWENVFSGWCVGNYVSTQGLSVHVRPVILKRNSSAQYSVQKTSIGSIRMRPYNGSSAGSVQTTVNFSLNPFTLNDTVTSCRLLTPSAVNVSLAAISAGQLPSSGDEVVAGTTSLKLQCDAGVTVWATLTDATTPSNRSDILTLTGASTATGVGLRIYKNTDSTPLKFGPDSPVKGNENQWQLSTGTETSPSVRLYVKYVNTGEGINPGTVNGISTFTFSYQ | -0.298 | – | – | – | – | – | – | – | – | – | – | – | – | – | – | -0.31 | – | – | – | – | – | – | -0.176 | -0.315 | -0.302 | -0.293 | 4.13 | 4.3 | 4.59 | 4.3 | 0.197 | -0.302 | -0.097 | -0.208
